Experiment [1] in a line: Nuclear factor erythroid 2-related factor 2/antioxidant responsive element (Nrf2/ARE) small molecule agonists: qHTS cell viability counter screen in human keratinocytes (AID 1919968; active = well fitted curve in the direction sought with a large enough effect in the repeat runs; an effect the other way counts as inactive or inconclusive; also: nearly all actives have a fitted effect of over 55% in size). Put shortly:
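Cytotoxicity was multiplexed with the Nrf2/ARE luciferase assay in the same wells. Stably transfected HaCaT keratinocytes were treated with test compounds for 23 h at 37 C. Cell viability was then measured by CellTiter-Fluor fluorescence.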

The target of experiment [2] is Gonadotropin-releasing hormone receptor (Homo sapiens) (UniProt P30968). Nature of the experiment: Human gonadotropin-releasing hormone receptor (GnRHR) small molecule agonists, calcium flux assay in GnRHR-HEK293 cells (AID 1920063). Also: nearly all actives have a fitted effect of over 35% in size. The method in brief:
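Agonist activity was measured as intracellular calcium flux in HEK293 cells engineered to stably express human GnRHR. After dye loading for 1 hour at 37 C, compounds in DMSO were added and fluorescence was followed for 3 minutes.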
(A change in cytosolic calcium serves as a functional read-out for many receptors and channels.)

Experiment [3] deals with KiSS-1 receptor (Homo sapiens) (UniProt Q969F8). Nature of the experiment: Human kisspeptin (KISS1R) small molecule agonists, calcium flux assay in KISS1R-HEK293 cells (AID 1920064; active = well fitted curve in the direction sought with a large enough effect in the repeat runs; an effect the other way counts as inactive or inconclusive). The method in brief: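 Agonist activity is monitored as intracellular calcium rise in engineered HEK293 cells carrying human KISS1R. Cells are dye-loaded for 1 h at 37 C before compound addition, and fluorescence is recorded for 3 min.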
Sequence of KiSS-1 receptor (Homo sapiens) (Q969F8 whole entry, looked up): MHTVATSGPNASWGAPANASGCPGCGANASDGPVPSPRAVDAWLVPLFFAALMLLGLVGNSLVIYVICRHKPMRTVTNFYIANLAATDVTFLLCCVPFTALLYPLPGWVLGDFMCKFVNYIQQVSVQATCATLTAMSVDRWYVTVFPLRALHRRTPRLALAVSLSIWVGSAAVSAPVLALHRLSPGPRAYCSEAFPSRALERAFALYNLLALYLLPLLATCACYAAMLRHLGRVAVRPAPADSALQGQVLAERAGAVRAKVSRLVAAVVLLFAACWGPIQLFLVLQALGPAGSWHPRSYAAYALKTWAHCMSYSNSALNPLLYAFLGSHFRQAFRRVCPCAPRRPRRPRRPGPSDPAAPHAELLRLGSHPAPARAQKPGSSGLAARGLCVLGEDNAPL

The nature of experiment [4]: G protein-coupled receptor (GPCR) small molecule agonists, calcium flux assay: HEK293 wild type cell line counter screen (AID 1920065). Put shortly:
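Seed cells, incubate 18 h (37 C, 5% CO2); add calcium dye, 1 h at 37 C; pin-transfer compounds, ATP control or DMSO; read fluorescence 480/540 nm each second for 3 min.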

Experiment [5] can be described thus: p53 small molecule agonists, cell-based qHTS assay with human liver microsomes (AID 1963577). Put shortly:
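p53RE-bla cells, 4,000/well, compound added after 5 h, with human liver microsomes 0.5 mg/mL and NADPH 0.5 mg/mL final; 16 h at 37 C, then LiveBLAzer 2 h RT, fluorescence.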

Experiment [6] is described as follows: p53 small molecule agonists, cell-based qHTS assay with rat liver microsomes (AID 1963578). Put shortly: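 p53RE-bla cells, 4,000/well, pre-incubated 5 h, then given compounds plus rat liver microsomes (0.5 mg/mL final) and NADPH (0.5 mg/mL final). Incubation 16 h at 37 C; beta-lactamase reporter read by LiveBLAzer fluorescence after 2 h at room temperature.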
In general terms: qHTS replaces the single test concentration by a dilution series.

The nature of experiment [7]: p53 small molecule agonists, cell-based qHTS assay with human liver microsomes: qHTS cell viability counter screen (AID 1963579). Also: nearly all actives have a fitted effect of over 45% in size. The method in brief:
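p53RE-bla cells, 4,000/well, dosed 5 hours after plating, with human liver microsomes (0.5 mg/mL final) plus NADPH (0.5 mg/mL final), 16 hours at 37 C. Viability read as CellTiter-Glo luminescence after 30 min at room temperature.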

A short description of experiment [8]: p53 small molecule agonists, cell-based qHTS assay with rat liver microsomes: qHTS cell viability counter screen (AID 1963580). Also: nearly all actives have a fitted effect of over 45% in size. The method in brief: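 Counter screen for cytotoxicity under metabolic activation: rat liver microsomes and NADPH, 0.5 mg/mL final each, added with compounds to p53RE-bla HCT-116 cells; 16 h at 37 C, then ATP luminescence read.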
Experiment [9] in a line: p53 small molecule agonists, cell-based qHTS assay: qHTS cell viability counter screen (AID 1963581). Also: nearly all actives have a fitted effect of over 45% in size. Put shortly:
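Viability was counter-screened in parallel with the p53 agonist reporter by measuring intracellular ATP luminescence in the same HCT-116 p53RE-bla wells after 16 h compound treatment at 37 C.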

Experiment [10] can be described thus: p53 small molecule agonists, cell-based qHTS assay (AID 1963582; active = well fitted activation curve with a large enough effect in the signal ratio in the repeat runs, not every such curve was filed as active; the % refers to the signal ratio). The method in brief:
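Cells carrying a p53-responsive bla reporter are treated with test compounds for 16 h at 37 C; beta-lactamase activity is then detected with LiveBLAzer B/G FRET substrate after 2 h at room temperature.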

Experiment [11] concerns the target 5-hydroxytryptamine receptor 2A (Homo sapiens) (UniProt P28223). Nature of the experiment: 5-hydroxytryptamine receptor 2A (HTR2A) small molecule antagonists, cell-based qHTS assay (AID 1963586). Also: nearly all actives have a fitted effect of over 45% in size. Put shortly: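 CHO cells stably expressing human HTR2A were plated for 18 h at 37 C, then loaded with calcium dye for 1 h. Compounds were preincubated 5 min at room temperature before DOI (4 nM solution) was added. Kinetic fluorescence was read for 3 min.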

Experiment [12] has the same target. Nature of the experiment: 5-hydroxytryptamine receptor 2A (HTR2A) small molecule agonists, cell-based qHTS assay (AID 1963587). Also: nearly all actives have a fitted effect of over 30% in size. The method in brief: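 HTR2A-CHO cells, plated 18 h at 37 C/5% CO2, dye-loaded 1 h at 37 C; compounds in DMSO added by pin tool (agonist mode). Intracellular calcium flux read as kinetic fluorescence on FDSS over 2 min at 1 s intervals.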

Experiment [13] concerns the target Muscarinic acetylcholine receptor M1 (Homo sapiens) (UniProt P11229). Nature of the experiment: Cholinergic receptor muscarinic 1 (CHRM1) small molecule agonists, cell-based qHTS assay (AID 1963589). Also: nearly all actives have a fitted effect of over 35% in size. Put shortly:
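Cells were plated and incubated 18 h at 37 C/5% CO2, loaded with calcium dye for 1 h at 37 C, then treated with compounds in DMSO. Fluorescence was recorded kinetically at 1 sec intervals.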

Experiment [14] in a line: cAMP Responsive Elements (CRE) small molecule agonists, cell-based qHTS assay (AID 1963590). Put shortly:
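Cells carrying a CRE-driven beta-lactamase reporter (HEK 293T) are seeded, incubated overnight (18 h), and treated with test compounds for 3 h at 37 C; reporter activity is then detected with a FRET substrate after 2 h at room temperature.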

A short description of experiment [15]: cAMP Responsive Elements (CRE) small molecule antagonists, cell-based qHTS assay (AID 1963591; active = well fitted inhibition curve with a large enough effect in the signal ratio in the repeat runs, not every such curve was filed as active; the % refers to the signal ratio). The method in brief: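 Cells (CRE-bla HEK 293T, DMEM with 10% dialyzed FBS and 25 mM HEPES) are seeded and incubated 18 h. Compounds are added with NKH477 agonist at 0.25 uM final for 3 h, then FRET substrate for 2 h.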
For experiment [16], the target named is Beta-2 adrenergic receptor (Homo sapiens) (UniProt P07550). Nature of the experiment: Adrenergic beta2 receptor (ADRB2) small molecule antagonists, cell-based qHTS assay (AID 1963592). Also: series mostly up to about 92 µM; nearly all actives have a fitted effect of over 50% in size. Put shortly: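 Assay format: CHO-ADRB2 cells, 18-20hr seeding at 37C/5% CO2, then compound plus 1nM isoproterenol agonist mix for 0.5hr RT. Homogeneous time-resolved fluorescence cAMP detection after 1hr, expressed as 665/615 nm ratio.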
Sequence of Beta-2 adrenergic receptor (Homo sapiens) (P07550 whole entry, looked up): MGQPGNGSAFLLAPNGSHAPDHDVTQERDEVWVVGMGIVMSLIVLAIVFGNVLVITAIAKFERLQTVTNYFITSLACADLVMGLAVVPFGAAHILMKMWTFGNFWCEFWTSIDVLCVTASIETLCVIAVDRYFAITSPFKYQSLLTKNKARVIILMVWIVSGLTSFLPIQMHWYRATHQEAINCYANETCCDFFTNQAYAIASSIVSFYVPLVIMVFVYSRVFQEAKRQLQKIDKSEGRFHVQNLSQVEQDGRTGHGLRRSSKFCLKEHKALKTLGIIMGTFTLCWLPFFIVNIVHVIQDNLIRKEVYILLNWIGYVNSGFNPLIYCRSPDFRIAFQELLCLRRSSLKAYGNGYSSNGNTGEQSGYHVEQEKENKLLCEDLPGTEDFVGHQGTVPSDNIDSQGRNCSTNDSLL

Experiment [17] has as its target D(2) dopamine receptor (Homo sapiens) (UniProt P14416). Nature of the experiment: Dopamine D2 receptor (DRD2) small molecule agonists, cell-based qHTS assay (AID 1963594). Also: nearly all actives have a fitted effect of over 35% in size. Also: potency is read from the fitted curve at half-maximal effect. The method in brief:
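HEK293 cells stably expressing DRD2 were cultured 24 h at 37 C, then given Ro20-1724 (0.1 mM final) and compounds for 10 min at room temperature. NKH477 (200nM) was then added for 30 min. cAMP was read by HTRF.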

For experiment [18] the target is unchanged. Nature of the experiment: Dopamine D2 receptor (DRD2) small molecule antagonists, cell-based qHTS assay (AID 1963595; active = well fitted inhibition curve with a large enough effect in the signal ratio in the repeat runs, with a control signal flat; the % refers to the signal ratio). The method in brief: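 Readout: HTRF cAMP, cAMP-d2 competing with cellular cAMP for anti-cAMP cryptate, read after 1 h. Cells: DRD2-HEK293. Conditions: 0.1 mM Ro20-1724, 12 nM quinpirole, 200 nM NKH477, 30 min RT.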
The target in experiment [19] is Muscarinic acetylcholine receptor M1 (Homo sapiens) (UniProt P11229). Nature of the experiment: Cholinergic receptor muscarinic 1 (CHRM1) small molecule antagonists, cell-based qHTS assay (AID 1963588). Also: nearly all actives have a fitted effect of over 40% in size. Put shortly: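 Compounds were tested at 15 concentrations in three independent runs. Dye-loaded CHRM1-CHO cells were exposed 5 min at room temperature before stimulation by acetylcholine added at 50nM. Intracellular calcium was read kinetically on FDSS for 3 min.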
Sequence of Muscarinic acetylcholine receptor M1 (Homo sapiens) (P11229 whole entry, looked up): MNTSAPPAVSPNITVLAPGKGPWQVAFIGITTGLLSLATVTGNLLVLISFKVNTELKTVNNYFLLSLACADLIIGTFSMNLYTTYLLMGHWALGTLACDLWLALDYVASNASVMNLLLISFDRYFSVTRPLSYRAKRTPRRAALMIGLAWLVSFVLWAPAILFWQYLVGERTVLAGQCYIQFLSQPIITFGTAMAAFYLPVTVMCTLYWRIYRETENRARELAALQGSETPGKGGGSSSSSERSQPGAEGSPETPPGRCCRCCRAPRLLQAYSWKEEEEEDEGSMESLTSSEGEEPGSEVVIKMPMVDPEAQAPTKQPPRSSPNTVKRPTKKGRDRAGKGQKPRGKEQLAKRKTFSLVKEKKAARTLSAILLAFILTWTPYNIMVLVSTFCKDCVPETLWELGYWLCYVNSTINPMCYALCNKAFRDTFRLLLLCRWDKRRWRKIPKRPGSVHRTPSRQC

Experiment [20] is described as follows: Nuclear factor erythroid 2-related factor 2/antioxidant responsive element (Nrf2/ARE) small molecule agonists: luciferase reporter gene qHTS assay in human keratinocytes (AID 1919969). Also: nearly all actives have a fitted effect of over 35% in size.

Values without a mark were called inactive. Records with an inconclusive call do not appear. The source made the active and inactive calls. Unless noted, calls follow the shape of the full dose curve. Square brackets hold non-standard residues; d marks the D form. Peptide text beside a SMILES is read from it. * marks the point of attachment. Sta = CC(C)C[C@H](N)[C@@H](O)CC(=O)O; Isovaleryl = CC(C)CC(=O)*

Sequence of Gonadotropin-releasing hormone receptor (Homo sapiens) (P30968 whole entry, looked up): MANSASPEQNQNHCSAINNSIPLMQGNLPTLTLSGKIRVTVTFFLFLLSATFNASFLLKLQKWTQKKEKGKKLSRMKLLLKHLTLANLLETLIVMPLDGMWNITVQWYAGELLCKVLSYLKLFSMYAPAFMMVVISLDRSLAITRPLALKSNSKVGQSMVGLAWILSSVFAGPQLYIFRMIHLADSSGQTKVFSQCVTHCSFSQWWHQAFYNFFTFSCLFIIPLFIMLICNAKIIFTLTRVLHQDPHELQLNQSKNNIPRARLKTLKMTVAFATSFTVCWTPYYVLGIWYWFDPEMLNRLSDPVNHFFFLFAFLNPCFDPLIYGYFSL
Sequence of D(2) dopamine receptor (Homo sapiens) (P14416 whole entry, looked up): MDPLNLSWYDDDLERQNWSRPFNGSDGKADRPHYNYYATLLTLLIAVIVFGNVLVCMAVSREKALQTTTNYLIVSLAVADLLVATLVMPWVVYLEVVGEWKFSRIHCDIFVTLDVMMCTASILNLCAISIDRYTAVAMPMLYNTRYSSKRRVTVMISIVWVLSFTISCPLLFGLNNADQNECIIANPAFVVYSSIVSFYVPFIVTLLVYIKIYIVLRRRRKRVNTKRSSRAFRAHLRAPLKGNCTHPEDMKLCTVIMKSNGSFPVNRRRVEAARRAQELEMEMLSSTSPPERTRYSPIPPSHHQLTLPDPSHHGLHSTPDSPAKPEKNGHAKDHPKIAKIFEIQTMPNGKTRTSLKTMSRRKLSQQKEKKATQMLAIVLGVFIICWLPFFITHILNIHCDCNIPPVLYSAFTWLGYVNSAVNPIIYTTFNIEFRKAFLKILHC
Sequence of 5-hydroxytryptamine receptor 2A (Homo sapiens) (P28223 whole entry, looked up): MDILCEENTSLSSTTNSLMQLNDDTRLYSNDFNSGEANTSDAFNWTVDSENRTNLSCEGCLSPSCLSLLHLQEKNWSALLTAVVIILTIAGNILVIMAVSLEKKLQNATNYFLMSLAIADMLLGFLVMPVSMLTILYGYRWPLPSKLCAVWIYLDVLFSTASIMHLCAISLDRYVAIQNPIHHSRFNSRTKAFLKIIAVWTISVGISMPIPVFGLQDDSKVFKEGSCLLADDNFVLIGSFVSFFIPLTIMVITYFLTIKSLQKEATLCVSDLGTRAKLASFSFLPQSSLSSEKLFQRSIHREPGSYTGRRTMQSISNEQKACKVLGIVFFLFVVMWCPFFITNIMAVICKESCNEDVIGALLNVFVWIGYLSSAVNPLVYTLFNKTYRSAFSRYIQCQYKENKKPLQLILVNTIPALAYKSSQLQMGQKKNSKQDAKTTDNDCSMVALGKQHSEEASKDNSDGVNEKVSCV

Consider `O=P(O)(O)Oc1ccccc1`, for which the Potency result in experiment [1], in experiment [2], in [5], in [6], in experiment [7] and in experiment [8] was “inactive” each time. In addition, the Potency entry in [9], in [10], in experiment [11], in experiment [12], in experiment [13] and in [14] was “inactive” each time. Also, the Potency result in [15], in experiment [16], in experiment [17] and in [18] was “inactive” throughout. Moreover, the outcome in experiment [3] and in [4] was inactive.
For `CC(C)COC(=O)COc1cc(Cl)c(Cl)cc1Cl`, the Potency entry in experiment [1], in experiment [2], in experiment [5], in [6], in experiment [7] and in experiment [8] was “inactive” each time. For the same molecule, the Potency entry in experiment [9], in experiment [10], in experiment [11], in experiment [19], in experiment [13] and in experiment [15] was “inactive” in each case. In addition, the Potency result in experiment [16], in experiment [17] and in experiment [18] was “inactive” in each case. The result in [3] and in experiment [4] was inactive.
As for `O=C1c2ccccc2C(=O)N1CO`, the Potency entry in experiment [1], in experiment [2], in [5], in [6], in [7] and in [8] was “inactive” each time. Further, the Potency result in experiment [9], in experiment [10], in experiment [12], in experiment [13], in [14] and in experiment [15] was “inactive” each time. For the same molecule, the Potency result in [17] and in [18] was “inactive” throughout. In addition, the outcome in experiment [3] and in experiment [4] was inactive.
Regarding `CCOC(=O)Oc1ccc(CCNC(=O)[C@H](CCSC)NC(C)=O)cc1OC(=O)OCC`, the Potency entry in experiment [1], in experiment [2], in [5], in experiment [6], in experiment [7] and in experiment [8] was “inactive” each time. Further, the Potency result in experiment [9], in experiment [10], in experiment [11], in experiment [12], in experiment [19] and in experiment [13] was “inactive” each time. For the same molecule, the Potency result in experiment [15], in experiment [16] and in experiment [18] was “inactive” in each case. Further, the result in experiment [3] and in experiment [4] was inactive. In addition, the Potency in experiment [17] was 2370 nM (active).
Turning to `CC(C)CC(=O)N[C@H](C(=O)N[C@H](C(=O)N[C@@H](CC(C)C)[C@@H](O)CC(=O)N[C@@H](C)C(=O)N[C@@H](CC(C)C)[C@@H](O)CC(=O)O)C(C)C)C(C)C` (Isovaleryl-VV[Sta]A[Sta]-OH), the Potency entry in experiment [1], in experiment [2], in experiment [5], in [6], in experiment [7] and in experiment [8] was “inactive” in each case. The Potency result in experiment [9], in [10], in experiment [14], in [15], in [16] and in [17] was “inactive” throughout. Moreover, the result in experiment [3] and in [4] was inactive.
As for `C=CCSSCCC`, the Potency result in experiment [1], in experiment [20], in [5], in experiment [7], in [8] and in experiment [10] was “inactive” throughout. Besides, the Potency entry in [11], in experiment [12], in experiment [19], in experiment [13], in [14] and in experiment [15] was “inactive” in each case. In addition, the Potency entry in experiment [16], in experiment [17] and in experiment [18] was “inactive” throughout. Besides, in experiment [4], the result was inactive.
In the case of `NCC(=O)CCC(=O)O`, the Potency entry in [1], in experiment [2], in experiment [5], in [6], in [7] and in [8] was “inactive” throughout. The Potency entry in experiment [9], in [10], in [11], in [12], in experiment [19] and in experiment [13] was “inactive” throughout. For the same molecule, the Potency result in [14], in experiment [16], in experiment [17] and in experiment [18] was “inactive” each time. The result in [3] and in experiment [4] was inactive.

The values above are taken from PubChem BioAssay (Tox21).
